This is part of a sample that, as a whole, favours compounds with a hit. Of some 83,000 tested, about 20% had one in any assay.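 Negative percent growth values reflect cell death: -40 means 40% of the cells present at the start died, and -100 means all died.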 The source made the active and inactive calls. The calls were made as follows: active = growth percent below 10; inactive = the rest.
Legend:
Assay in all cases: NCI-60 one-dose screen, 48 h (100 = growth as untreated, 0 = no growth, -100 = all killed)
Details in all cases: 10 µM unless noted
HCT-15 colon = tested on: HCT-15 colon
HT29 colon = tested on: HT29 colon
SNB-75 CNS = tested on: SNB-75 CNS
SNB-19 CNS = tested on: SNB-19 CNS
U251 CNS = tested on: U251 CNS
PC-3 prostate = tested on: PC-3 prostate
SK-MEL-5 melanoma = tested on: SK-MEL-5 melanoma
UACC-62 melanoma = tested on: UACC-62 melanoma
LOX IMVI melanoma = tested on: LOX IMVI melanoma
SK-MEL-28 melanoma = tested on: SK-MEL-28 melanoma

Measured: growth

COc1ccccc1CNCCCN1C(=O)c2ccc3c4c(ccc(c24)C1=O)C(=O)N(CCCNCc1ccccc1OC)C3=O
active: HCT-15 colon -69.2% | HT29 colon -59.5% | SNB-75 CNS -95.7% | SNB-19 CNS -68.8% | U251 CNS -89.5% | PC-3 prostate -59.9% | SK-MEL-5 melanoma -100% | UACC-62 melanoma -72.5% | LOX IMVI melanoma -63.1% | SK-MEL-28 melanoma -90.6%

COc1cc(N2C(=O)C=CC2=O)ccc1N1C(=O)C=CC1=O
inactive: HCT-15 colon 109% | HT29 colon 102% | SNB-75 CNS 90.2% | SNB-19 CNS 107% | U251 CNS 97.5% | PC-3 prostate 94.8% | SK-MEL-5 melanoma 104% | UACC-62 melanoma 106% | LOX IMVI melanoma 99.1% | SK-MEL-28 melanoma 103%

CCC(C)(C)c1ccc(OCCCCCCN2CCNCC2)cc1
inactive: SNB-75 CNS 60.5% | SNB-19 CNS 68.6% | U251 CNS 18.8% | PC-3 prostate 64.3% | SK-MEL-5 melanoma 34.2% | UACC-62 melanoma 85.6% | SK-MEL-28 melanoma 74.2%
active: HCT-15 colon -36.1% | HT29 colon 8.87% | LOX IMVI melanoma -47.1%

CCC(C)C1NC(=O)C(CCCCN)NC(=O)C(CCCCN)NC(=O)C(CC(C)C)NC(=O)C(CCCCN)NC(=O)C(C(C)CC)NC(=O)C(C(C)C)NC(=O)C(C(C)CC)NC(=O)C(CCCCN)NC(=O)C(CCCCN)NC(=O)C(C)NC(=O)C(CCCCN)NC(=O)C(CC(C)C)NC1=O (stereo not given)
active: HT29 colon 5.52% | U251 CNS 6.7% | PC-3 prostate 6.52% | SK-MEL-5 melanoma 2.11%
inactive: HCT-15 colon 35.4% | SNB-75 CNS 36.9% | SNB-19 CNS 20.9% | UACC-62 melanoma 22.1% | LOX IMVI melanoma 50.5% | SK-MEL-28 melanoma 48.2%

CCCCCCCCC/C(=N\NC(=O)c1ccncc1)c1ccc(O)c(O)c1O
active: SK-MEL-5 melanoma -18.8% | UACC-62 melanoma -5.54%
inactive: HCT-15 colon 34.9% | HT29 colon 29% | SNB-75 CNS 37.1% | SNB-19 CNS 33.8% | U251 CNS 12.1% | PC-3 prostate 47% | LOX IMVI melanoma 22.9% | SK-MEL-28 melanoma 43.7%

Nc1ccc(S(=O)(=O)Nc2cc(F)cc(F)c2)cc1
inactive: HCT-15 colon 105% | HT29 colon 102% | SNB-75 CNS 92.8% | SNB-19 CNS 104% | U251 CNS 98.1% | PC-3 prostate 109% | SK-MEL-5 melanoma 106% | UACC-62 melanoma 88.3% | LOX IMVI melanoma 91.5% | SK-MEL-28 melanoma 120%

COc1ccc(NC(=O)/C=C(C)/C=C/C=C(C)/C=C/C2=C(C)CCCC2(C)C)cc1
inactive: HCT-15 colon 72.5% | HT29 colon 72.4% | SNB-75 CNS 66.3% | SNB-19 CNS 110% | U251 CNS 26.3% | PC-3 prostate 63.1% | SK-MEL-5 melanoma 110% | UACC-62 melanoma 77.4% | LOX IMVI melanoma 68.4% | SK-MEL-28 melanoma 105%

COC(=O)c1ccc2[nH]c(O)c(C(=Nc3ccc(N(C)C(=O)CN4CCN(C)CC4)cc3)c3ccc4c(c3)OCO4)c2c1
inactive: SNB-19 CNS 14% | U251 CNS 13.4% | PC-3 prostate 19.3% | SK-MEL-5 melanoma 10.1% | UACC-62 melanoma 31.8% | SK-MEL-28 melanoma 20.8%
active: HCT-15 colon 8.49% | HT29 colon 4.28% | SNB-75 CNS -1.84% | LOX IMVI melanoma 6.8%

NNC(=O)CNc1ccc2ccccc2c1
inactive: HCT-15 colon 110% | HT29 colon 106% | SNB-75 CNS 104% | SNB-19 CNS 109% | U251 CNS 101% | PC-3 prostate 98% | SK-MEL-5 melanoma 101% | UACC-62 melanoma 98.8% | LOX IMVI melanoma 96% | SK-MEL-28 melanoma 125%

O=C(Nc1cccc(Cn2c(=O)[nH]c3ccc(Oc4ncccn4)cc3c2=O)c1)c1cccc(F)c1
inactive: HCT-15 colon 83% | HT29 colon 75.7% | SNB-75 CNS 75% | SNB-19 CNS 72.6% | U251 CNS 82.3% | PC-3 prostate 64.3% | SK-MEL-5 melanoma 65.5% | UACC-62 melanoma 58.4% | LOX IMVI melanoma 86% | SK-MEL-28 melanoma 93.8%

COc1ccc(/C=C2\SC(=O)N(Cc3cc(=O)oc4ccc(OC)cc34)C2=O)cc1
inactive: HCT-15 colon 89.9% | HT29 colon 95.8% | SNB-75 CNS 74.3% | SNB-19 CNS 87% | U251 CNS 98.9% | PC-3 prostate 93.1% | SK-MEL-5 melanoma 87.4% | UACC-62 melanoma 66.3% | LOX IMVI melanoma 85.7% | SK-MEL-28 melanoma 95.1%

Cc1cc(CSc2ccc(Cl)cc2)ccc1N
inactive: HCT-15 colon 98.3% | HT29 colon 106% | SNB-75 CNS 87.3% | SNB-19 CNS 84.3% | U251 CNS 78.6% | PC-3 prostate 76.5% | SK-MEL-5 melanoma 103% | UACC-62 melanoma 90.5% | LOX IMVI melanoma 98.6% | SK-MEL-28 melanoma 111%

CCN(CC)CCCC(C)Nc1c(C)cnc2cc(Cl)c(C)cc12 (stereo not given)
inactive: HCT-15 colon 86.8% | HT29 colon 40% | SNB-75 CNS 95.5% | SNB-19 CNS 99.9% | U251 CNS 84.7% | PC-3 prostate 87.8% | SK-MEL-5 melanoma 90.2% | UACC-62 melanoma 109% | LOX IMVI melanoma 81.2% | SK-MEL-28 melanoma 85.4%

COc1ccc2cc(C(C)C(=O)Nc3ccc(S(=O)(=O)Nc4cc(C)on4)cc3)ccc2c1 (stereo not given)
inactive: HCT-15 colon 93.8% | HT29 colon 121% | SNB-75 CNS 99.7% | SNB-19 CNS 117% | U251 CNS 98.9% | PC-3 prostate 104% | SK-MEL-5 melanoma 110% | UACC-62 melanoma 108% | LOX IMVI melanoma 96.2% | SK-MEL-28 melanoma 111%

CCCCCCCCCc1cc[n+](CC(=O)c2ccc([N+](=O)[O-])cc2)cc1
inactive: SNB-75 CNS 23.9% | SNB-19 CNS 13.8% | SK-MEL-28 melanoma 12.3%
active: HCT-15 colon -18.2% | HT29 colon -52.1% | U251 CNS 8.48% | PC-3 prostate -0.775% | SK-MEL-5 melanoma -77.8% | UACC-62 melanoma -6.32% | LOX IMVI melanoma -77.2%

O=c1oc2ccc3ccccc3c2cc1-c1ccnc2[nH]c(=S)[nH]c(=O)c12
inactive: HCT-15 colon 105% | HT29 colon 95.3% | SNB-75 CNS 98.9% | SNB-19 CNS 95% | U251 CNS 98.5% | PC-3 prostate 93% | SK-MEL-5 melanoma 97.8% | UACC-62 melanoma 88.2% | LOX IMVI melanoma 93.1% | SK-MEL-28 melanoma 105%

CCN(CC)C(=O)C1(C)CCCC2(C)c3cc(OC(C)=O)ccc3CCC12 (stereo not given)
inactive: HCT-15 colon 87% | HT29 colon 82.9% | SNB-75 CNS 80.9% | SNB-19 CNS 96.5% | U251 CNS 81.5% | PC-3 prostate 76.2% | SK-MEL-5 melanoma 67.6% | UACC-62 melanoma 73.1% | LOX IMVI melanoma 101% | SK-MEL-28 melanoma 88.5%

O=C(NC1CCN(Cc2ccccc2)CC1)c1cc(-c2cccnc2)nc2ccc(Cl)cc12
active: HCT-15 colon 9.1% | HT29 colon 4.33% | UACC-62 melanoma 8.77%
inactive: SNB-75 CNS 95.6% | SNB-19 CNS 91.4% | U251 CNS 56.2% | PC-3 prostate 69.2% | SK-MEL-5 melanoma 50.2% | LOX IMVI melanoma 45.2% | SK-MEL-28 melanoma 94.1%

CCCC(=O)NNc1[nH]c(-c2cc(OC)c(OC)c(OC)c2)cc1C(=O)OCC
inactive: HCT-15 colon 116% | HT29 colon 114% | SNB-75 CNS 114% | SNB-19 CNS 110% | U251 CNS 103% | PC-3 prostate 111% | SK-MEL-5 melanoma 112% | UACC-62 melanoma 102% | LOX IMVI melanoma 105% | SK-MEL-28 melanoma 122%

CC(C)(C)c1ccc(OCCOC(=O)CBr)cc1
inactive: HCT-15 colon 97.9% | HT29 colon 104% | SNB-75 CNS 84.6% | SNB-19 CNS 104% | U251 CNS 103% | PC-3 prostate 110% | SK-MEL-5 melanoma 97% | UACC-62 melanoma 93.6% | LOX IMVI melanoma 97.8% | SK-MEL-28 melanoma 107%

CCOC(=O)c1ccc2n1CCCc1cnc(NC(C)=O)nc1-2
inactive: HCT-15 colon 107% | HT29 colon 106% | SNB-75 CNS 85.5% | SNB-19 CNS 99.7% | U251 CNS 102% | PC-3 prostate 93.1% | SK-MEL-5 melanoma 100% | UACC-62 melanoma 93.9% | LOX IMVI melanoma 99.7% | SK-MEL-28 melanoma 99.2%

COC(=O)c1ccc(C(=Nc2ccc(N(C)C(=O)CN3CCN(C)CC3)cc2)c2c(O)[nH]c3ccc(C(=O)OC)cc23)cc1
inactive: HCT-15 colon 27% | HT29 colon 29.7% | SNB-75 CNS 24.6% | SNB-19 CNS 55.3% | U251 CNS 29% | PC-3 prostate 28.8% | SK-MEL-5 melanoma 36.4% | UACC-62 melanoma 42.7% | LOX IMVI melanoma 38.5% | SK-MEL-28 melanoma 50.4%

[2H]c1nc(=Nc2cc(NC(=O)C=C)c(N(C)CCN(C)C)cc2OC)[nH]c(-c2cn(C([2H])([2H])[2H])c3ccccc23)c1[2H]
active: HCT-15 colon 1.13% | HT29 colon -3.69% | UACC-62 melanoma -10.7%
inactive: SNB-75 CNS 66.9% | SNB-19 CNS 55.8% | U251 CNS 40.9% | PC-3 prostate 50.2% | SK-MEL-5 melanoma 63.5% | LOX IMVI melanoma 39.2% | SK-MEL-28 melanoma 37.5%

C=C[C@]1(C)C=C2C(=O)[C@@]3(O)OC[C@@]4(CCCC(C)(C)C43O)C2(O)C(O)C1 (stereo not given in full)
active: HT29 colon -68.6%
inactive: HCT-15 colon 12.9% | SNB-75 CNS 69.6% | SNB-19 CNS 99.3% | U251 CNS 53.9% | PC-3 prostate 55.2% | SK-MEL-5 melanoma 91.6% | UACC-62 melanoma 86.3% | LOX IMVI melanoma 12.2% | SK-MEL-28 melanoma 47.2%

— PubChem BioAssay (NCI)
